Assay outcomes from PubChem BioAssay.
Many of the other results were omitted from the sample, so hits are more common in it than they were.
ERG-DNA inh – blocks human ERG Ets domain binding to DNA. fluorescence polarization, His-ERG Ets domain / labelled DNA. Potency, µM (series often up to 76.9 µM), for the others: top-dose FP activity, negative = inhibition, hits mostly inhibitors. hit rate 0.028% among 370,000; active means well fitted inhibition curve with a large enough effect in the polarisation, with a control signal flat; inconclusive means small, poorly fitted or top-dose-only effect, or effect the other way, or a change in a side signal; inactive means no such curve, though single readings can be large or run the other way; the % refers to the polarisation;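 further: polarization taken with two DNA probes labelled with fluorescein and Texas red; % of control where 0% means no effect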
Target sequence (P11308 whole entry, looked up, the tested form may be a part): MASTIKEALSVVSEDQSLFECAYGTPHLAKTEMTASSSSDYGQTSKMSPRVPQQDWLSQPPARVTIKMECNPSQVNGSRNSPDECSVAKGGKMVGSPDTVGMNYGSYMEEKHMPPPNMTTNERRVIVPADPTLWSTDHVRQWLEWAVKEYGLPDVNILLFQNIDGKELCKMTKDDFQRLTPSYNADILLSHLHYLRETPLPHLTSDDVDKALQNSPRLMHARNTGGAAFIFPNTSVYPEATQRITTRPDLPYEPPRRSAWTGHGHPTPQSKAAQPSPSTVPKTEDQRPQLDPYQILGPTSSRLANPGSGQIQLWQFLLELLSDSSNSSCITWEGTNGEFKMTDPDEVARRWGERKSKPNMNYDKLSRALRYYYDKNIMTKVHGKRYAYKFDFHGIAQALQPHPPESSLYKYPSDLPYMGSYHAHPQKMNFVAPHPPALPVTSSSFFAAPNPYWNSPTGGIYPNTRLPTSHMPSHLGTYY
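His-tagged ERG Ets domain (1 uM in the protein solution; 300mM KCl, 50mM Tris-HCl, 1mM EDTA, 1mM DTT, pH 7.5) received compound, then a probe mix of 5 nM fluorescein-DNA and 100nM Texas-615-DNA. Fluorescence polarization was read for both dyes.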
TexasRed fluor – Texas Red fluorescence interference in TRb-SRC2 counter-screen. TRb/SRC2 Texas Red total fluorescence interference. Potency, µM (series often up to 106 µM), without a hit: at the top dose fluorescence change, negative = quenching. hit rate 0.29% among 280,000. AID 1479; active means well fitted curve in either direction with a large enough effect; inconclusive means small, poorly fitted or top-dose-only effect; further: on the % scale 0 is the no-effect control and ±100 the full control effect
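Human TRb ligand-binding domain at 0.6 uM with 20 nM Texas Red SRC2 peptide in Tris buffer containing 1 uM T3 and 5% DMSO, incubated with compound 5 h at ambient temperature. Total fluorescence (555/632 nm) calculated as parallel + 2 × perpendicular.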
TRb SRC2 PPI – disrupts binding of human TR beta to SRC2 | Potency, µM (top dose mostly 106 µM), for inactives: top-dose activity change, negative = inhibition, actives largely listed as inhibitors | hit rate 0.065% among 280,000 | TRbeta-SRC2 peptide binding, fluorescence polarization; receptor liganded with 1 µM T3 | AID 1469; active means well fitted inhibition curve with a large enough effect; inconclusive means small, poorly fitted or top-dose-only effect, or effect the other way;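 further: plate controls were bound peptide for no effect and peptide without receptor for full effect; nearly all actives have a fitted effect of over 50% in size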
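Compounds were added to 0.6 uM TRb ligand-binding domain and 20 nM Texas Red-labeled SRC2 peptide in Tris buffer containing 1 uM T3, incubated 5 hr at ambient temperature, then read by fluorescence polarization.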
An asterisk follows results filed as active; ? = inconclusive; / = no result shown; [ ] = remark or other dose. Potency means the concentration at half of the fitted maximal effect.

SMILES | ERG-DNA inh | TexasRed fluor | TRb SRC2 PPI
O=S(=O)(Nc1ccc(-c2ccc(N3CCCCCC3)nn2)cc1)c1ccc(C(F)(F)F)cc1 | 5.1% | -16.6% | -3.4%
O=C(O)CN(CC(=O)O)Cc1cc2c(-c3ccccc3C(=O)O)c3cc(CN(CC(=O)O)CC(=O)O)c(=O)cc-3oc2cc1O | / | 39.8µM*[fluorescent] | 6.31µM*
CCCCCCC(C)(C)S | / | -5.6%[201 µM] | -0.7%[201 µM]
Cc1onc(-c2c(Cl)cccc2Cl)c1C(=O)N[C@H]1C(=O)N2[C@H]1SC(C)(C)[C@H]2C(=O)O | / | -3.0%[53 µM] | -10.0%[53 µM]
CCC(=O)NC(=S)Nc1ccc(-c2nc3ccccc3s2)cc1 | -2.9% | 0.4% | 9.2%
CCN1CC2=C(OC(N)=C(C#N)C2c2ccccc2)/C(=C\c2ccccc2)C1 (stereo not given) | 5.4% | 44.7µM*[fluorescent] | 44.7µM*
N#CC1=C(N)OC2=C(CN(Cc3ccccc3)C/C2=C\c2cccnc2)C1c1cccnc1 (stereo not given) | -4.3% | ? | ?
CCCn1c2ccccc2c2cnn(CC(=O)Nc3ccccc3OC)c(=O)c21 | 1.2% | ? | -2.9%
O=C(O)c1cc(O)c2c(c1)[C@H]([C@H]1c3cc(C(=O)O)cc(O)c3C(=O)c3c(O[C@@H]4OC(CO)C(O)C(O)C4O)cccc31)c1cccc(O[C@@H]3OC(CO)C(O)C(O)C3O)c1C2=O (stereo not given in full) | / | 22.4µM*[quencher] | ?
CCCCOc1ccccc1C1C(C(N)=O)=C(C)Nc2nnnn21 (stereo not given) | -2.6% | -1.1% | -17.0%
O=C(O)/C=C/C(=O)Nc1ccc(OC(F)(F)F)cc1 | -3.4% | -6.0% | -4.5%
COc1ccc(C(=O)Nc2ccccc2C(=O)OCc2cc(=O)n3c4c(sc3n2)CCCC4)cc1 | -3.7% | -3.6% | 16.2%
CSc1nc2c(c(=O)[nH]1)C(c1cccc(F)c1F)CC(=O)N2 (stereo not given) | -3.3% | 6.4% | 0.2%
COc1ccc(NC(=O)Cn2c(=O)c3cc(Cl)ccc3n3nncc23)cc1 | 5.1% | 0.355µM*[quencher] | -23.5%[53 µM]
Cc1cc(C)c(Nc2cc(S(=O)(=O)O)c(N)c3c2C(=O)c2ccccc2C3=O)c(C)c1 | 3.4% | -24.0% | 44.7µM*
COc1ccc(NC(=O)Cn2c(=O)c3ccccc3n3nncc23)cc1Cl | -1.4% | -0.5% | -2.4%
COc1ccc(CNC(=O)COC(=O)Cc2ccc(Cl)cc2Cl)cc1 | 4.0% | 35.5µM*[quencher] | ?
CCCc1cnc2c(c1SCC(=O)Nc1ccc([N+](=O)[O-])cc1)c(=O)n(C)c(=O)n2C | -13.3% | -0.2% | -3.1%
CCOC(=O)c1ccc(NC(=O)CCc2c(C)nc3cc(-c4ccc(OC)cc4OC)nn3c2C)cc1 | -10.0% | -2.4% | 0.4%
COc1ccccc1-c1cc(C(=O)NCc2ccccc2)c2c(-c3ccc(C)cc3)[nH]nc2n1 | 2.7% | -14.0% | -1.3%
CCOC(=O)C1=C(C)NC(C)=C(C(=O)OC)[C@@H]1c1cccc(Cl)c1Cl | / | -0.2%[53 µM] | -4.2%[53 µM]
CCc1nn(-c2ccccc2)c2nc(-c3ccccc3OC)c3cc(OC)c(OC)cc3c12 | -0.8% | 0.141µM*[quencher] | -14.0%
CC(=O)CC(=O)Nc1ccc(Cl)cn1 | -7.4% | -0.8% | -0.7%
O=C(O)c1cc(O)c2c(c1)[C@@H]([C@H]1c3cc(C(=O)O)cc(O)c3C(=O)c3c(O[C@@H]4O[C@H](CO)[C@@H](O)[C@H](O)[C@H]4O)cccc31)c1cccc(O[C@@H]3O[C@H](CO)[C@@H](O)[C@H](O)[C@H]3O)c1C2=O | -12.0% | / | /
CN(C)c1ccc(N/C=C/C(=O)C(C)(C)C)cc1 | -4.0% | ? | 44.7µM*
SMILES | ERG-DNA inh | TexasRed fluor | TRb SRC2 PPI
CC(=O)Nc1ccc(S(=O)(=O)NC2=NCN(C(C)C)CN2)cc1 | 0.0% | 12.6µM*[quencher] | -4.2%
Cc1cc2ccccc2n1CCNC(=O)c1cccc(Cl)c1 | 3.6% | -1.4% | -0.4%
CC[C@H](C)[C@H](NC(=O)[C@H](CC(C)C)NC(=O)[C@@H](N)CO)C(=O)NCC(=O)N[C@@H](CCCN=C(N)N)C(=O)N[C@@H](CC(C)C)C(=O)O | / | 2.3% | 0.5%
COc1ccc(OCc2ccc(-c3nc(C#N)c(N4CCN(C)CC4)o3)o2)cc1 | 5.7% | -4.0% | -2.9%
Cc1c(C(=O)Nc2ccc(-c3nc4cc(Cl)ccc4o3)cc2)oc2ccccc12 | -1.2% | 112µM*[quencher] | -10.4%
O=C(Nc1nnc(S(=O)(=O)N2CCCCC2)s1)c1ccc(F)cc1 | -1.2% | 100µM*[quencher] | -11.5%
O=C(CCS(=O)(=O)c1ccc(Br)s1)Nc1c(F)cccc1F | 10.5% | 398µM*[quencher] | ?
Cc1nn2c(C)c(C(=O)NCc3ccco3)cnc2c1-c1ccccc1 | 0.2% | -0.3% | -6.8%
CCCCCCCCCCCCO | / | -2.8%[201 µM] | 3.5%[201 µM]
CCCn1c2ccccc2c2cnn(CC(=O)Nc3cc(OC)c(OC)c(OC)c3)c(=O)c21 | 5.0% | 17.8µM*[quencher] | -8.2%
Cc1cccc(NC(=O)Cn2c(=O)n(Cc3ccccc3)c(=O)c3sc4ccccc4c32)c1 | 1.1% | 25.1µM*[quencher] | -27.7%[53 µM]
CCN1CC2=C(OC(N)=C(C#N)C2c2cccs2)/C(=C/c2cccs2)C1 (stereo not given) | 11.4% | -1.5% | -16.9%
C(=N\Nc1nc(Nc2ccccc2)nc(N2CCOCC2)n1)/c1c[nH]c2ccccc12 | ? | -9.8% | -6.8%
O=C(/C=C/Nc1ccccc1)c1ccccc1 | -6.5% | 0.7% | 8.2%
